Sampled rows, rich in hits. Any-hit rate of the full collection: about 1.6%.
VLA-4 inh: inhibition in human VLA-4 binding assay, primary screen, VLA-4 allosteric modulator project, MLPCN library, flow cytometry, VLA-4 expressing cells. Integrin alpha-4 (Homo sapiens), P13612. AID 2557, 2010. inhibition, % (about 7 µM as worked out from the volumes in the protocol). ligand binding flow cytometry. 330,000 compounds, 0.2% hits; in the data active = inhibition above about 50%
CendR NRP1 mod: modulators of CendR peptide binding to NRP-1, primary screen, biochemical, fluorescence polarization, uHTS; AID 602438, 2012; FAM-RPARPAR peptide binding to NRP-1; inhibition, % at 25 µM; 360,000 compounds, 0.85% hits;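 active = inhibition or corrected inhibition above about 18%, plus a signal ratio from 0.5 to 1.5, limit read from the data, passing the limit was not always enough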
ATG4B inh: ATG4B protease inhibitors, primary screen, biochemical, fluorescence, uHTS | ATG4B cleavage of LC3-PLA2, NBD-HPC fluorescence, 1 h | inhibition, % at 8.33 µM | 340,000 compounds, 0.51% hits; in the data active = inhibition above about 40%
Target sequence (Q9Y4P1 whole entry, looked up): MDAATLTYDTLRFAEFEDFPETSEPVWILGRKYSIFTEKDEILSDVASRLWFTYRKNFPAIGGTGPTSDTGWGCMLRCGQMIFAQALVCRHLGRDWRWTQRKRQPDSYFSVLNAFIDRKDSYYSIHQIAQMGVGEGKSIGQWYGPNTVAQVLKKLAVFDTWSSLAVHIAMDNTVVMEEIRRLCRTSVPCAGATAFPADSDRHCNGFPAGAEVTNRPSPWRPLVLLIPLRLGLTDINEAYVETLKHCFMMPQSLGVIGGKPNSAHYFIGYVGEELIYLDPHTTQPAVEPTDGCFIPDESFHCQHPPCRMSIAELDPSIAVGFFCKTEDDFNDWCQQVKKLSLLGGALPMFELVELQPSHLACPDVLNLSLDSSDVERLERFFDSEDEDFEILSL
PKA-R2B act: activators of PKA-R2B holoenzyme, primary screen, biochemical, fluorescence polarization, Cy5-IP20, human | PKA-R2B holoenzyme dissociation; R2B truncated from residue 108, S112A mutant; 0% DMSO only, 100% 113 µM cGMP | cAMP-dependent protein kinase catalytic subunit beta (Homo sapiens) + cAMP-dependent … | 340,000 compounds, 0.079% hits | AID 504700, 2011 | activation, % at 11.4 µM;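 active = activation above a cutoff set at the mean over all compounds plus 3 SD, cut at about 18% in these data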;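 also: higher means more holoenzyme dissociation and a rise in polarization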
PKA-R1A act: activators of PKA-R1A holoenzyme, primary screen, biochemical, fluorescence polarization, Cy5-IP20, bovine R1A, mouse PKAc. cAMP-dependent protein kinase type I-alpha regulatory subunit (Bos taurus) + …. PKA-R1A dissociation; scaled: DMSO 0%, 113 µM cGMP 100%. activation, % at 11.4 µM. 340,000 compounds, 0.083% hits;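 active = percent activation above the mean of all tested compounds plus 3 SD, cut at about 19% in these data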;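 also: higher means more PKAc released from R1A so a rise in polarization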
* hit, by the source's call; . = no result given.

SMILES	VLA-4 inh	CendR NRP1 mod	ATG4B inh	PKA-R2B act	PKA-R1A act
OC[C@H]1O[C@@H](c2nc3ccc(-c4nc(-c5cccs5)no4)cc3[nH]2)C[C@@H]1O	.	-18	.	.	.
COc1cc(C=CC(=O)c2cc(OC)c(OC)c(OC)c2)cc(OC)c1OC	.	6	-1	5	5
COc1ccc(OCc2cc(C(=O)N3CCCCCCC3)no2)c(Cl)c1	16	14	13	-5	13
CC(C)(C=O)Cc1cc(C(C)(C)C)c(O)c(C(C)(C)C)c1	46	-2	10	1	5
COc1ccc(/C=N/NC(=O)c2cc(C(C)(C)C)[nH]n2)cc1COc1ccc(F)cc1F	10	39*	-19	-5	-9
O=[N+]([O-])c1ccc(Cc2ccc([N+](=O)[O-])cc2)cc1	.	-3	-1	0	0
COc1ccc(NC(=O)c2cc3c(COC(C)=O)cnc(C)c3oc2=Nc2cccc(C(=O)O)c2)c(OC)c1	-3	11	-8	-3	19*
NNC(=O)c1[nH]c2ccc([N+](=O)[O-])cc2c1-c1ccccc1	-78	24*	12	-8	-14
COC(=O)C1=CN(c2ccc(C(C)(C)C)cc2)C(N)=C(C#N)C1c1ccccc1F (stereo not drawn)	.	-6	.	.	.
NC(=O)c1oc2ccccc2c1NC(=O)c1nc2ccccc2s1	-12	24*	1	-5	-6
Cc1[nH]n(C(N)=S)c(=O)c1N=Nc1ccc([N+](=O)[O-])cc1Cl	19	39*	1	-3	-1
Cc1c(Br)c([N+](=O)[O-])nn1C(C)C(=O)NCc1cccs1 (stereo not drawn)	15	3	10	9	-7
COC(=O)C1N2C(=O)[C@@H](NC(=O)COc3ccccc3)[C@H]2SC1(C)C (stereo partly drawn)	-6	31*	8	-14	-1
Cc1ccc(NC(=O)Nc2cccs2)nc1	-4	25*	-12	3	1
CCCNC(=O)C1(C)CCCN(Cc2csc(-c3ccccc3)n2)C1 (stereo not drawn)	.	-6	.	.	.
Cc1ccc(S(=O)(=O)N2[C@@H](CO)CO[C@H]2CC(=O)c2cccc3ccccc23)cc1	.	7	.	.	.
Cc1cc(NC(=O)CCC(=O)N(c2cccc(F)c2)C(C(=O)NC2CCCC2)c2ccccc2)no1 (stereo not drawn)	-8	26*	-3	3	4
Cc1oc2ccc(OCC(N)=O)cc2c1C(=O)OC(C)C	20	28*	6	2	4
Cc1cccc2sc(NC(=O)CN3C(=O)NC4(CCCC4)C3=O)nc12	10	4	-11	-2	1
COc1ccc(-c2nc(CS(=O)CC(=O)NC(C)CCc3ccccc3)c(C)o2)cc1OC (stereo not drawn)	0	5	-3	-3	0
Cc1ccc2ccccc2c1C(O)c1ncc(-c2ccc(C(F)(F)F)cc2)[nH]1 (stereo not drawn)	.	1	.	.	.
Cc1ccc(-c2cc([C@H]3[C@@H]4C=CCC[C@@]4(C)C(=O)N3Cc3ccccc3)ccc2F)cc1	34	6	-5	-18	-15
Cc1ccc(NS(=O)(=O)c2cccc(C(=O)N(C)Cc3cccs3)c2)cc1	-5	7	-4	-10	-1
CC(C)C(CO)N1CCN(Cc2ccccc2)CCC1=O (stereo not drawn)	14	24*	-18	-20	-3
Cc1ccc(S(=O)(=O)N2CCOCC2)cc1NC(=O)COC(=O)c1cccnc1Cl	6	4	4	1	-1
O=C(O)c1ccccc1NS(=O)(=O)c1ccc(NN=Cc2ccccc2F)c([N+](=O)[O-])c1	-2	-34	40	23*	4
CSCC(C)N1CCC(n2nccc2NC(=O)CCOc2ccccc2)CC1 (stereo not drawn)	9	22*	-9	-10	-7

Screening results as filed in PubChem.
